Data: PubChem BioAssay AID2013 (Sanford-Burnham Center for Chemical Genomics, 2009)
Among all 290,000 compounds or so, about 370 (0.13%) were called active.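 The calls were made as follows: active = spots per cell inhibited over 60%, with over 100 cells counted and total cytoplasm intensity under 500,000; inconclusive = wells with under 100 cells, flagged as likely toxic; inactive = the rest.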 Shown is part of a subset that was picked to be rich in actives. Measured potencies and affinities stand elsewhere.

Target: G-protein coupled receptor 55 (Homo sapiens) (UniProt Q9Y2T6)
Sequence (Q9Y2T6 whole entry, looked up): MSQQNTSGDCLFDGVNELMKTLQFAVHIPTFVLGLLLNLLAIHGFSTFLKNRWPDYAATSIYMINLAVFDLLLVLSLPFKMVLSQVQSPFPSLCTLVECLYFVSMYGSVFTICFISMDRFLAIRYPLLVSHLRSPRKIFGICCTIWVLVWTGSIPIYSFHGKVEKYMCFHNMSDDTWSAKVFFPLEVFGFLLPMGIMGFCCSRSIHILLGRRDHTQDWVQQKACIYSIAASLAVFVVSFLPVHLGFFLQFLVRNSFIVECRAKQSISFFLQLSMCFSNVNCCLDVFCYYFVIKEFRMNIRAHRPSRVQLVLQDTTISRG
Assay: inhibition of LPI-stimulated GPR55 beta-arrestin translocation – imaging, U2OS, beta-arrestin-GFP, LPI agonist, primary screen (AID 2013);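 also: U2OS cells stably carrying GPR55 and arrestin-GFP stimulated by 5 µM LPI near EC80; imaged beta-arrestin-GFP aggregate spots per cell after agonist stimulation; plate controls were LPI-stimulated DMSO wells for no effect and DMSO wells without LPI for full effect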
Conditions: LPI antagonism, at 10 µM, hits give high values

Structure (SMILES) | inhibition
O=C(c1ccccc1[N+](=O)[O-])N1CCN(Cc2ccc3c(c2)OCO3)CC1 | 0.2% (inactive)
CCS(=O)(=O)c1ccc(-c2csc(-c3ccccc3Cl)n2)c(Cl)c1Cl | -11.1% (inactive)
O=S1(=O)CCC(NC(=S)SCc2ccccc2Br)C1 (configuration not stated) | 8.1% (inactive)
Cc1ccccc1NC(=O)Nc1cc(S(N)(=O)=O)ccc1C | -2.7% (inactive)
COc1cccc(C(=O)Nc2cc(C(=O)NCc3ccc(C)cc3)ccc2N2CCC3(CC2)CC(c2ccccc2)=NO3)c1 | 10.8% (inactive)
COc1ccc(-c2c(-c3ccc(OCC(=O)NN)cc3O)n[nH]c2C)cc1 | -11.9% (inactive)
Cc1cc(C)cc(Oc2cc(NC(=O)c3cn(C)nc3C)cc([N+](=O)[O-])c2)c1 | -5.3% (inactive)
Cn1c(=O)c(C(=O)NCCc2ccccc2)c(O)c2ccccc21 | 11.2% (inactive)
Cc1ccc(OCC(O)Cn2c3ccccc3c3ccccc32)cc1 (configuration not stated) | 6.3% (inactive)
CCCCN1C(=O)/C(=C/C=C2\N(C)c3ccccc3C2(C)C)SC1=S | 17.2% (inactive)
Cc1ccc(-c2noc(CSc3nnc(Cc4cccs4)n3-c3ccccc3)n2)cc1 | 16.9% (inactive)
CCOC(=O)c1cnc2c(c(C)nn2C)c1Oc1cc(Cl)cc(Cl)c1 | -4.2% (inactive)
Cc1nc(N2CCN(C(=O)c3ccco3)CC2)c2c3c(sc2n1)CCC3 | 46.7% (inactive)
COc1ccc(C(=O)C2CCCN(C(=O)c3noc4c3CCCC4)C2)c(C)c1 (configuration not stated) | 15.3% (inactive)
OC(CN1CCN(Cc2ccccc2)CC1)Cn1c2ccccc2c2ccccc21 (configuration not stated) | 36.2% (inactive)
O=C(O)c1ccc(/C=N/NC(=O)c2cc(-c3ccc4c5c(cccc35)CC4)n[nH]2)cc1 | 4% (inactive)
O=C(N/N=C/c1ccoc1)c1ccccc1O | -2.7% (inactive)
CCSc1nnc(-c2cccs2)o1 | -4.1% (inactive)
O=C(O)c1ccc2c(c1)S(=O)(=O)N=C1CCCCCN12 | 16.8% (inactive)
O=C(CN(c1ccc(Cl)cc1)S(=O)(=O)c1ccc(Cl)c([N+](=O)[O-])c1)NCCc1ccc(F)cc1 | 7.2% (inactive)
O=C1NCCN(Cc2ccoc2)C1CC(=O)N(CCO)Cc1ccccc1 (configuration not stated) | 1.1% (inactive)
O=C(CN1C(=O)S/C(=C\c2ccc(Cl)cc2)C1=O)NCCCn1ccnc1 | -24.8% (inactive)
CN(CC(=O)NCc1ccccc1F)S(=O)(=O)c1ccc(Cl)cc1 | 3.3% (inactive)
N=c1c2c(ncn1Cc1ccco1)Oc1c(ccc3ccccc13)C2c1ccccc1 (configuration not stated) | 65.9% (active)
O=C(NNC(=S)NCc1ccccc1)c1ccc(Br)o1 | 13.5% (inactive)
CCOc1ccc(CN2CCNC(=O)C2CC(=O)NCc2csc(C)n2)cc1 (configuration not stated) | -5.2% (inactive)
CC(=O)NC1=NN(C(C)=O)C2(S1)C(=O)N(C(C)=O)c1ccc(C)cc12 (configuration not stated) | 7.7% (inactive)
